outcome, Z-AUC and activity, negative = inhibition data for 32 molecules are collected here from PubChem BioAssay (NCATS).

Molecules are shown by their SMILES. Where “and” joins values, the source holds several entries; their conditions need not be identical. Equal entries are not always repeated. Inconclusive results are not listed. Calls of active or inactive are those of the source. Unless noted, calls come from the whole dose curve; as a rule, active = well fitted inhibition curve with a large enough effect; inconclusive = small, poorly fitted or top-dose-only effect; inactive = flat fitted curve, though single readings scatter.

Sequence of Phospholipid hydroperoxide glutathione peroxidase GPX4 (Homo sapiens) (P36969 whole entry, looked up): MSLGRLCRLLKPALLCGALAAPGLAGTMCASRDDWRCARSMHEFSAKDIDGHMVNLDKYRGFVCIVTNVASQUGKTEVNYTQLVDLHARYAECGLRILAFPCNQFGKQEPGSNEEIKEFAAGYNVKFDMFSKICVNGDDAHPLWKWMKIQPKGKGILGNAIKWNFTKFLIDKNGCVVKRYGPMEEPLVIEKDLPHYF

One assay addresses Phospholipid hydroperoxide glutathione peroxidase GPX4 (Homo sapiens) (UniProt P36969). The assay is described as follows: Primary qHTS Assay for Inhibitors of Recombinant Selenoprotein Glutathione Peroxidase 4 (GPX4) (AID 1845192). Note: nearly all actives have a fitted effect of over 65% in size. The conditions noted are these: recombinant GPX4, GR-coupled NADPH fluorescence, 15 min; series mostly up to 50 µM. Put shortly: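 GR-coupled assay: recombinant GPX4 preincubated 30 min with compound at room temperature; final 200 nM GPX4, 1 mM GSH, 0.5 mM cumene hydroperoxide, 0.5 mM NADPH, 100 nM GR, 0.01% BSA, pH 7.5 Tris. NADPH fluorescence (340/450 nm) read at 0 and 15 min.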
Regarding `CC(=O)Oc1cc(C(C)C)c(OCCN(C)C)cc1C`, the result was inactive.
On the same count and under the same terms, the same measure for `C(=C\c1ccccc1)/CN1CCN(C(c2ccccc2)c2ccccc2)CC1`: “inactive”; for `CC(=O)[C@]1(O)Cc2c(O)c3c(c(O)c2[C@@H](O[C@H]2C[C@H](N)[C@H](O)[C@H](C)O2)C1)C(=O)c1ccccc1C3=O`: “inactive”.
The same measure, in the same setting: the same measure for `CC(C)COCC(CN(Cc1ccccc1)c1ccccc1)N1CCCC1` (centres undefined): “inactive”; for `C[C@]12C=CC(=O)C=C1CC[C@H]1[C@@H]3C[C@@H](O)[C@](O)(C(=O)CO)[C@@]3(C)C[C@H](O)[C@@]12F`: “inactive”; for `CCCN(CCC)C(=O)C(CCC(=O)O)NC(=O)c1ccccc1` (centres undefined): “inactive”.
As to `CCN(CC)CCNC(=O)c1cc(S(C)(=O)=O)ccc1OC`, the result was inactive.
Take `NC(N)=NC(=O)Cc1c(Cl)cccc1Cl`: the outcome was inactive.
Same read-out and setting: with `CCN(CC)CCCN(c1ccccc1)C1Cc2ccccc2C1` the entry was “inactive”; with `O=C(CCNNC(=O)c1ccncc1)NCc1ccccc1`, “inactive”.
As to `O=C(O)CN(CCOCCOCCN(CC(=O)O)CC(=O)O)CC(=O)O`, the outcome was inactive.
With `CN1C[C@H](C(=O)N[C@]2(C)O[C@@]3(O)[C@@H]4CCCN4C(=O)[C@H](Cc4ccccc4)N3C2=O)C[C@@H]2c3cccc4[nH]cc(c34)C[C@H]21`, the result was inactive.
Same read-out and setting: with `C[N+](C)(C)CCOC(=O)CCC(=O)OCC[N+](C)(C)C` the entry was “inactive”; with `COC(=O)[C@H]1[C@H]2C[C@@H]3c4[nH]c5cc(OC)ccc5c4CCN3C[C@H]2C[C@@H](OC(=O)c2cc(OC)c(OC)c(OC)c2)[C@@H]1OC`, “inactive”; with `Cc1scc2c1N(C(=O)CN1CCN(C)CC1)c1ccccc1NC2=O`, “inactive”.

System in a further assay: not listed separately
The assay is described as follows: qHTS drug screen for cell cycle checkpoint inhibitors in PARPi-resistant BRCA-mutant ovarian cancer cell lines. (AID 1963452; calls by dose curve). The conditions noted are these: PEO1/OlaR viability, CellTiter-Glo luminescence, 96 h; stronger effect = lower value. Put shortly:
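PEO1, PEO4 and PEO1/OlaR ovarian cancer cells, 600 per well, exposed 96 h at 37C to a dilution series. Viability read by CellTiter-Glo luminescence, normalized to DMSO and empty wells; activity summarized as Z-AUC.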
Background: Quantitative high-throughput screening tests each substance at several concentrations.
For the molecule `COc1ccc2c(c1OC)C(=O)O[C@@H]2[C@H]1c2c(cc3c(c2OC)OCO3)CCN1C`, the Z-AUC was 0.757 (inactive).
Same read-out and setting: with `COc1ccc([C@@H]2Sc3ccccc3N(CCN(C)C)C(=O)[C@@H]2OC(C)=O)cc1` the figure was 1.43 (inactive); with `Nc1ncn([C@@H]2O[C@H](CO)[C@@H](O)[C@H]2O)c(=O)n1`, 1.1 (inactive).
Same read-out and setting: with `NC(=O)c1ncn([C@@H]2O[C@H](CO)[C@@H](O)[C@H]2O)c1O` the figure was 1.15 (inactive) and 0.284 (inactive); with `Cc1cc(C)c(/C=C2\C(=O)Nc3ccccc32)[nH]1`, 0.918 (inactive).
The same measure, in the same setting: the same measure for `CC(=O)[C@]1(O)Cc2c(O)c3c(c(O)c2[C@@H](O[C@H]2C[C@H](N)[C@H](O)[C@H](C)O2)C1)C(=O)c1ccccc1C3=O`: -0.489 (inactive).
With `CC(C)COCC(CN(Cc1ccccc1)c1ccccc1)N1CCCC1` (centres undefined), the Z-AUC was 1.09 (inactive).
On the same count and under the same terms, with `CCCN(CCC)C(=O)C(CCC(=O)O)NC(=O)c1ccccc1` (centres undefined) the figure was 0.987 (inactive).

Still in this assay, the particulars now being: PEO1/OlaR viability, CellTiter-Glo luminescence, 96 h; measured here: PEO1 parental Z-AUC; stronger effect = lower value.
Consider `COc1ccc2c(c1OC)C(=O)O[C@@H]2[C@H]1c2c(cc3c(c2OC)OCO3)CCN1C`, for which the Z-AUC was determined as 0.922.
The same measure, in the same setting: with `COc1ccc([C@@H]2Sc3ccccc3N(CCN(C)C)C(=O)[C@@H]2OC(C)=O)cc1` the figure was 0.963; with `Nc1ncn([C@@H]2O[C@H](CO)[C@@H](O)[C@H]2O)c(=O)n1`, 0.0153.
On the same count and under the same terms, the same measure for `NC(=O)c1ncn([C@@H]2O[C@H](CO)[C@@H](O)[C@H]2O)c1O`: 0.935 and 0.686.
Still for that read-out and setting: with `Cc1cc(C)c(/C=C2\C(=O)Nc3ccccc32)[nH]1` the figure was 0.596; with `CC(=O)[C@]1(O)Cc2c(O)c3c(c(O)c2[C@@H](O[C@H]2C[C@H](N)[C@H](O)[C@H](C)O2)C1)C(=O)c1ccccc1C3=O`, -0.953; with `CC(C)COCC(CN(Cc1ccccc1)c1ccccc1)N1CCCC1` (centres undefined), 0.789.
With `CCCN(CCC)C(=O)C(CCC(=O)O)NC(=O)c1ccccc1` (centres undefined), the Z-AUC came out at 0.633.

The same assay, now with this note: PEO1/OlaR viability, CellTiter-Glo luminescence, 96 h; measured here: PEO4 Z-AUC; stronger effect = lower value.
As for `COc1ccc2c(c1OC)C(=O)O[C@@H]2[C@H]1c2c(cc3c(c2OC)OCO3)CCN1C`, the Z-AUC worked out at 0.499.
Same read-out and setting: the same measure for `COc1ccc([C@@H]2Sc3ccccc3N(CCN(C)C)C(=O)[C@@H]2OC(C)=O)cc1`: 0.74.
On the same count and under the same terms, with `Nc1ncn([C@@H]2O[C@H](CO)[C@@H](O)[C@H]2O)c(=O)n1` the figure was -0.332; with `NC(=O)c1ncn([C@@H]2O[C@H](CO)[C@@H](O)[C@H]2O)c1O`, 1.08 and 0.519; with `Cc1cc(C)c(/C=C2\C(=O)Nc3ccccc32)[nH]1`, 0.161.
Same read-out and setting: the same measure for `CC(=O)[C@]1(O)Cc2c(O)c3c(c(O)c2[C@@H](O[C@H]2C[C@H](N)[C@H](O)[C@H](C)O2)C1)C(=O)c1ccccc1C3=O`: -0.26; for `CC(C)COCC(CN(Cc1ccccc1)c1ccccc1)N1CCCC1` (centres undefined): 0.389.
As for `CCCN(CCC)C(=O)C(CCC(=O)O)NC(=O)c1ccccc1` (centres undefined), the Z-AUC is 0.925.

System in a further assay: not listed separately
The assay is described as follows: qHTS profiling for inhibitors of Plasmodium falciparum proliferation (AID 504749).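 Note: 0% = DMSO vehicle and full inhibition = artemisinin control; nearly all actives have a fitted effect of over 60% in size.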 The conditions noted are these: P. falciparum in erythrocytes, SYBR Green DNA, 72 h; at 12.8 µM (top of the series); parasite line A. The method, boiled down: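 P. falciparum-infected erythrocytes (0.3% parasitemia, 2.5% hematocrit) incubated with compound 72 h at 37 C, 5% CO2. Parasite DNA detected by SYBR Green after lysis, overnight at room temperature; normalised to 0.29 uM artemisinin and DMSO.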
For the molecule `CN(C)CCCN1c2ccccc2Sc2ccccc21`, the activity, negative = inhibition is 8.14% (inactive).
Same read-out and setting: the same measure for `CC(=O)Oc1cc(C(C)C)c(OCCN(C)C)cc1C`: 4.04% (inactive).
Same read-out and setting: with `CCN(CC)CCNC(=O)c1cc(S(C)(=O)=O)ccc1OC` the figure was 11.8% (inactive).

The same assay, now with this note: P. falciparum in erythrocytes, SYBR Green DNA, 72 h; at 12.8 µM (top of the series); parasite line B.
Consider `CN(C)CCCN1c2ccccc2Sc2ccccc21`, for which the activity, negative = inhibition was 20.7% (inactive).
The same measure, in the same setting: with `CC(=O)Oc1cc(C(C)C)c(OCCN(C)C)cc1C` the figure was -3.15% (inactive); with `CCN(CC)CCNC(=O)c1cc(S(C)(=O)=O)ccc1OC`, 10.3% (inactive).

The same assay, now with this note: P. falciparum in erythrocytes, SYBR Green DNA, 72 h; at 28.7 µM (top of the series); parasite line A.
`C[N+](C)(C)CCOC(N)=O`: the activity, negative = inhibition is 16.8% (inactive).
Still for that read-out and setting: with `COc1ccc([C@@H]2Sc3ccccc3N(CCN(C)C)C(=O)[C@@H]2OC(C)=O)cc1` the figure was 3.17% (inactive); with `CCn1ccnc1CC1COc2ccccc2O1` (centres undefined), 10.6% (inactive).
Still for that read-out and setting: with `Nc1c2c(nc3ccccc13)CCCC2O` (centres undefined) the figure was -3.4% (inactive); with `CNC1(C)C2CCC(C2)C1(C)C` (centres undefined), 6.34% (inactive); with `CSc1ccc(C(=O)c2[nH]c(=O)[nH]c2C)cc1`, 9.87% (inactive).
As to `NC(=O)c1cn(Cc2c(F)cccc2F)nn1`, the activity, negative = inhibition was 14.6% (inactive).
Consider `CCN1CCC[C@H]1CNC(=O)c1c(O)c(Cl)cc(Cl)c1OC`, for which the activity, negative = inhibition is 0.765% (inactive).
Same read-out and setting: the same measure for `CNCCC(Oc1ccccc1OC)c1ccccc1` (centres undefined): 3.02% (inactive); for `CN(C)CC/C=C1\c2ccccc2COc2ccccc21`: 0.213% (inactive).
On the same count and under the same terms, the same measure for `Nc1ncn([C@@H]2O[C@H](CO)[C@@H](O)[C@H]2O)c(=O)n1`: -1.52% (inactive); for `NC(=O)c1ncn([C@@H]2O[C@H](CO)[C@@H](O)[C@H]2O)c1O`: 9.25% (inactive).
On the same count and under the same terms, the same measure for `CC(N=C(NC#N)Nc1ccncc1)C(C)(C)C` (centres undefined): -3.66% (inactive); for `Cc1cc(C)c(/C=C2\C(=O)Nc3ccccc32)[nH]1`: 2.71% (inactive); for `CN(C)C(=O)Oc1cccc([N+](C)(C)C)c1`: 4.77% (inactive).
Consider `O=C(CCNNC(=O)c1ccncc1)NCc1ccccc1`, for which the activity, negative = inhibition is 13.9% (inactive).
The same measure, in the same setting: with `O=C(O)CN(CCOCCOCCN(CC(=O)O)CC(=O)O)CC(=O)O` the figure was 8.03% (inactive).
For the molecule `C[N+](C)(C)CCOC(=O)CCC(=O)OCC[N+](C)(C)C`, the activity, negative = inhibition was 1.72% (inactive).
Still for that read-out and setting: with `Cc1scc2c1N(C(=O)CN1CCN(C)CC1)c1ccccc1NC2=O` the figure was 0.0421% (inactive).
